High-throughput results: PubChem, National Center for Advancing Translational Sciences (NCATS)
HP1b binding inh: blocks HP1-beta chromodomain binding to methylated histone tails; P83916; AlphaScreen HP1-beta / biotin-H3K9me3 peptide binding; Potency, µM (top dose mostly 114 µM), for inactives: top-dose activity change, negative = inhibition, hits mostly inhibitors; hit rate 0.56% among 390,000; AID 540317; also: potency is read from the fitted curve at half-maximal effect; nearly all actives have a fitted effect of over 70% in size
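AlphaScreen: HP1-beta (50 nM) preformed 30 min with biotin-H3(1-18)K9me3 peptide (50 nM) in PBS pH 7.4, 0.01% Tween-20. Compound added for 30 min at RT, then streptavidin donor/nickel chelate acceptor beads (10 ug/mL) for 30 min.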
KDM4E inh: blocks human JMJD2E demethylase activity; B2RXH2; hit rate 1.6% among 230,000; Potency, µM (top dose mostly 57.1 µM), without a hit: top-dose activity change, negative = inhibition, usual class: inhibitors; JMJD2E catalytic domain, FDH-coupled NADH fluorescence (FDH is formaldehyde dehydrogenase); AID 2147; active = well fitted inhibition curve with a large enough effect, not every such curve was filed as active; inconclusive = small, poorly fitted or top-dose-only effect, or another doubt; inactive = no such curve, though single readings can be large or run the other way;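 also: potency is read from the fitted curve at half-maximal effect; 0% = wells with enzyme and -100% = buffer wells without enzyme; nearly all actives have a fitted effect of over 50% in size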
L3MBTL1 inh: L3MBTL1 (human) inhibition | Q9Y468 | AlphaScreen L3MBTL1–H3K9me1 peptide binding | Potency, µM (highest dose often 57.1 µM), for inactives: at the highest dose activity, negative = inhibition, most hits filed as inhibitors | hit rate 0.66% among 230,000 | AID 485360; also: potency is read from the fitted curve at half-maximal effect; % is scaled to controls: 0 for no effect and ±100 for the full control effect; nearly all actives have a fitted effect of over 60% in size
Target sequence (Q9Y468 whole entry, looked up): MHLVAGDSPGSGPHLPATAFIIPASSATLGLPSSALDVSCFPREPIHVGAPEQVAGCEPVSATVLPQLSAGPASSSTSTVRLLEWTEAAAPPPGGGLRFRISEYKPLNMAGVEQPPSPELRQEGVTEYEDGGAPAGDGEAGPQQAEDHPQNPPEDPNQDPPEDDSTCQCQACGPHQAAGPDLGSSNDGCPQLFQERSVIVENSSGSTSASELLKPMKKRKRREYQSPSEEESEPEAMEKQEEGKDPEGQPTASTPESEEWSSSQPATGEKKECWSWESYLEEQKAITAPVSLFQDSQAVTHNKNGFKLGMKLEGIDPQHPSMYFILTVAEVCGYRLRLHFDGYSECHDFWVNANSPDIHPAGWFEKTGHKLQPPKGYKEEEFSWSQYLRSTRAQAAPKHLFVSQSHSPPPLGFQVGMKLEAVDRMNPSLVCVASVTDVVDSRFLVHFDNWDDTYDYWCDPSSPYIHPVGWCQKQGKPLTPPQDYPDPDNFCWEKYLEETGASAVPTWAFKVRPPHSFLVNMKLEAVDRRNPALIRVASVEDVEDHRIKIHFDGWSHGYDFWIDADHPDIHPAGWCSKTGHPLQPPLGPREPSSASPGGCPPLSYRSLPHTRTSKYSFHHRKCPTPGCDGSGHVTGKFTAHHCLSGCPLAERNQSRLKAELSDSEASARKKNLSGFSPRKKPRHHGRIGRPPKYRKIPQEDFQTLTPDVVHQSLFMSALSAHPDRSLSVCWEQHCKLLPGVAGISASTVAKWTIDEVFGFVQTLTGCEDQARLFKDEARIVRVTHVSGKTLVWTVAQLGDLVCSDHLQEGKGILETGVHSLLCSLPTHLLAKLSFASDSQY
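Displacement of a biotinylated histone H3(1-15) peptide monomethylated at Lys9 (75 nM) from L3MBTL1 (50 nM) was measured by AlphaScreen after a 30 min room-temperature compound incubation; cefsulodin titration served as intraplate control.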
JMJD2A Tudor inh: JMJD2A Tudor domain (human) inhibition; O75164; AlphaScreen JMJD2A-Tudor / H3K4me3 peptide binding; Potency, µM (titrated, usually from 114 µM), for inactives: at the top dose activity change, negative = inhibition, hits mostly inhibitors; hit rate 4.4% among 390,000; AID 504339; also: potency is read from the fitted curve at half-maximal effect; % is scaled to controls: 0 for no effect and ±100 for the full control effect; nearly all actives have a fitted effect of over 50% in size
BAZ2B block: blocks human BAZ2B; AlphaScreen BAZ2B-H3K14Ac peptide displacement; Potency, µM (series often up to 114 µM), for the others: at the highest dose activity change, negative = inhibition, most hits filed as inhibitors; hit rate 4.4% among 360,000; AID 504333; also: potency is read from the fitted curve at half-maximal effect; % is scaled to controls: 0 for no effect and ±100 for the full control effect; nearly all actives have a fitted effect of over 60% in size
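Multi-concentration screen (max 110 uM) measuring displacement of acetylated histone H3 peptide from BAZ2B by AlphaScreen, using 50 nM protein, 50 nM peptide and 10 ug/mL streptavidin donor plus Ni-chelate acceptor beads.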
PI5P4K alpha inh: PI5P4K alpha (human) kinase inhibition; PI5P4Kalpha enzyme, ADP-Glo luminescence, 60 min; active compounds read low; max response, %; hit rate 1.2% among 330,000; active = max response of -50% or lower; inconclusive = between -30% and -50%; inactive = -30% or higher; also: value at the top dose of about 77 µM; % is scaled to controls: 0 for no effect and ±100 for the full control effect
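Luminescence from ADP-Glo served as readout of PI5P4Kalpha activity in a qHTS format. Reaction: enzyme, substrate, compound, ATP at 5 microM final, 60 min at RT.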
Numbers without * were called inactive; [ ] = remark or other dose. Only some compounds are listed: those with a hit (about 5.7% of all), similar ones and a draw of the others. Unless noted, calls follow the shape of the dose curve; as a rule, active = well fitted inhibition curve with a large enough effect; inconclusive = small, poorly fitted or top-dose-only effect; inactive = no such curve, though single readings can be large or run the other way.

How did CC1CCCCN1Cc1nc2ccccc2c(=O)[nH]1 (configuration not stated) do in these assays?
HP1b binding inh: 15%; KDM4E inh: 6%; L3MBTL1 inh: 2%; JMJD2A Tudor inh: 79µM*; BAZ2B block: -33%; PI5P4K alpha inh: 5

What do the screens show for `Cc1ccc(C(=O)CSc2nnc(-c3cccnc3)n2N)cc1`?
HP1b binding inh: 13%; KDM4E inh: 1%; L3MBTL1 inh: -2%; JMJD2A Tudor inh: 50µM*; BAZ2B block: -6%

How did O=C(CSc1nnc(CCc2ccccc2)n1-c1ccc(Cl)cc1)c1ccccc1 do in these assays?
HP1b binding inh: 2%; KDM4E inh: -3%; L3MBTL1 inh: 1%; JMJD2A Tudor inh: -33%; BAZ2B block: -32%; PI5P4K alpha inh: -50*

How did O=C(COc1ccccc1)Nc1nnc(-c2ccc3c(c2)CCCC3)o1 do in these assays?
HP1b binding inh: 44%; KDM4E inh: inconclusive; L3MBTL1 inh: 14%; JMJD2A Tudor inh: -16%; BAZ2B block: -2%; PI5P4K alpha inh: -4

How did C/C(=N\NC(=O)c1nnn(-c2nonc2N)c1CN(C)c1ccccc1)c1ccccc1O do in these assays?
HP1b binding inh: 13%[57 µM]; JMJD2A Tudor inh: 14µM*; BAZ2B block: 2.2µM*; PI5P4K alpha inh: 28

How did O=C1CNC(=O)/C1=C\c1ccc(O)cc1 do in these assays?
HP1b binding inh: 37%; KDM4E inh: -4%; L3MBTL1 inh: 2%; JMJD2A Tudor inh: -1%; BAZ2B block: 3%; PI5P4K alpha inh: -62*

Results for COc1cc(CNC(=O)c2cnc(SC)nc2-c2ccccc2)cc(OC)c1OC ?
HP1b binding inh: -10%; JMJD2A Tudor inh: -21%; BAZ2B block: 5%

Results for COC(=O)c1ccccc1NC(=O)NC1CCCCC1 ?
HP1b binding inh: 48%; KDM4E inh: inconclusive; L3MBTL1 inh: 10%; JMJD2A Tudor inh: -15%; BAZ2B block: 4%; PI5P4K alpha inh: 7

What do the screens show for `Cc1cccc(OCc2nnc(SC(C)C(=O)O)n2-c2ccccc2)c1` (configuration not stated)?
HP1b binding inh: 48%; L3MBTL1 inh: 6%[2.29 µM]; JMJD2A Tudor inh: -9%; BAZ2B block: -4%; PI5P4K alpha inh: -53*

Results for Cc1ccc(OCc2nnc(SCc3nc4ccccc4[nH]3)n2Cc2ccco2)cc1 ?
HP1b binding inh: 11%; KDM4E inh: 8%; L3MBTL1 inh: -10%; JMJD2A Tudor inh: inconclusive; BAZ2B block: inconclusive; PI5P4K alpha inh: 1

Results for Cc1ccnc(NC(=O)c2cccc(S(=O)(=O)Nc3ccc(C)cc3C)c2)c1 ?
HP1b binding inh: 1%; L3MBTL1 inh: -9%; JMJD2A Tudor inh: -24%; PI5P4K alpha inh: -1

What do the screens show for `O=C(O)c1cccc(NC2=C(N3CCOCC3)C(=O)c3ccccc3C2=O)c1`?
HP1b binding inh: -4%; KDM4E inh: inconclusive; L3MBTL1 inh: -14%; JMJD2A Tudor inh: -23%; BAZ2B block: inconclusive; PI5P4K alpha inh: -10

How did O=C(Nc1ccc(Cc2ccncc2)cc1)c1cccc([N+](=O)[O-])c1 do in these assays?
HP1b binding inh: 4%; KDM4E inh: -3%; L3MBTL1 inh: -8%; JMJD2A Tudor inh: -34%; BAZ2B block: inconclusive; PI5P4K alpha inh: -1

What do the screens show for `CC(NC(=O)CCC(=O)NC(C)C1COc2ccccc2O1)C1COc2ccccc2O1` (configuration not stated)?
HP1b binding inh: 27%; KDM4E inh: 1%; L3MBTL1 inh: 1%; JMJD2A Tudor inh: -16%; BAZ2B block: 10%; PI5P4K alpha inh: -2

Results for COc1cc(OC)c2c(-c3ccccc3)cc(=O)oc2c1C(CCN1CCCC1)c1ccc2c(c1)OCO2 (configuration not stated) ?
HP1b binding inh: -9%; KDM4E inh: -21%; JMJD2A Tudor inh: inconclusive; BAZ2B block: -38%; PI5P4K alpha inh: -22
